Our source for the Potency and outcome values is PubChem BioAssay (Tox21).

Test [1] can be described thus: qHTS assay to identify small molecule agonists of the peroxisome proliferator-activated receptor delta (PPARd) signaling pathway - cell viability counter screen (AID 743211). Note: nearly all actives have a fitted effect of over 55% in size. Note: potency is the fitted concentration of half-maximal effect. Put shortly: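 HEK293H PPARd-bla, 3000 cells/well; 5 h preincubation 37C/5% CO2; cpd in DMSO, 17 h 37C; B/G FRET substrate 2 h RT; CellTiter-Glo 30 min RT, luminescence.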
Test [2] can be described thus: qHTS assay to identify small molecule antagonists of the peroxisome proliferator-activated receptor delta (PPARd) signaling pathway - cell viability counter screen (AID 743213). Note: nearly all actives have a fitted effect of over 50% in size. Note: potency is the fitted concentration of half-maximal effect. Put shortly: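 PPARd-bla HEK293H cells were treated with compounds plus agonist L165041 (300 nM final) for 17 h at 37 C. Viability was then read in the same wells by CellTiter-Glo luminescence after 30 min at room temperature.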
A general note: In qHTS, concentration-response curves come from the screen itself.

Test [3] in a line: qHTS assay to identify small molecule antagonists of the farnesoid-X-receptor (FXR) signaling pathway - cell viability counter screen (AID 743221; active = well fitted cell-killing curve with a large enough effect in the repeat runs, not every such curve was filed as active; note: nearly all actives have a fitted effect of over 50% in size; note: potency is the fitted concentration of half-maximal effect). Put shortly: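 Luminescence from CellTiter-Glo measures cytotoxicity in GeneBLAzer FXR-UAS-bla HEK 293T cells. Cells were exposed to compounds with 50 uM chenodeoxycholic acid (final) for 16 h at 37 C, in wells also used for the reporter readout.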

Test [4] has as its target Vitamin D3 receptor (Homo sapiens) (UniProt P11473). In words: qHTS assay to identify small molecule agonists of the vitamin D receptor (VDR) signaling pathway (AID 743222; calls by dose curve). Put shortly: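 Agonist mode, beta-lactamase reporter: fluorescence from LiveBLAzer B/G FRET substrate (2 h, room temperature) read after 16 h compound treatment at 37 C of VDR-bla cells, which were pre-incubated 4 h after seeding.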

Test [5] has the same target. Description: qHTS assay to identify small molecule antagonists of the vitamin D receptor (VDR) signaling pathway (AID 743223; active = well fitted inhibition curve with a large enough effect in the signal ratio in the repeat runs, not every such curve was filed as active; the % refers to the signal ratio). The method in brief:
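Antagonist mode uses 1alpha,25-dihydroxyvitamin D3 at 3 nM final as stimulus. VDR-bla cells receive compounds in DMSO, incubate 16 h at 37C, then a beta-lactamase FRET substrate for 2 h at room temperature before fluorescence measurement.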

Test [6] is described as follows: qHTS assay to identify small molecule agonists of the vitamin D receptor (VDR) signaling pathway - cell viability counter screen (AID 743224). Note: nearly all actives have a fitted effect of over 50% in size. Note: potency is the fitted concentration of half-maximal effect. Put shortly: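 Counter screen run in the same wells as the VDR-bla reporter assay: CellTiter-Glo luminescence, 30 min at room temperature, after 16 h compound treatment at 37C of cells pre-plated for 4 h.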
The nature of test [7]: qHTS assay to identify small molecule antagonists of the vitamin D receptor (VDR) signaling pathway - cell viability counter screen (AID 743225). Note: nearly all actives have a fitted effect of over 50% in size. Note: potency is the fitted concentration of half-maximal effect. Put shortly:
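Read-out: CellTiter-Glo luminescence measured 30 min after reagent addition at room temperature. Cells were VDR-bla HEK 293T exposed 16 h at 37C, 5% CO2, to compound with 3 nM final calcitriol agonist.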

A short description of test [8]: qHTS assay to identify small molecule agonists of the endoplasmic reticulum stress response signaling pathway (AID 1159516; active = well fitted activation curve with a large enough effect in the signal ratio in the repeat runs, not every such curve was filed as active; the % refers to the signal ratio; note: potency is the fitted concentration of half-maximal effect). The method in brief:
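Ratiometric FRET readout (405 nm excitation; 460 and 530 nm emission) of a beta-lactamase gene driven by the ER stress response element, after 2 hr substrate loading. HeLa ESRE-bla cells were seeded overnight and treated with compounds for only 5 hr at 37 C.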

The nature of test [9]: qHTS assay to identify small molecule antagonists of the retinoid-related orphan receptor gamma (ROR-gamma) signaling pathway - cell viability counter screen (AID 1159520). Note: nearly all actives have a fitted effect of over 50% in size. Note: potency is the fitted concentration of half-maximal effect. The method in brief:
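Tet-on ROR gamma CHO cells were given compounds for 2 hr, then doxycycline hyclate at 1 uM final, and incubated 16 hr at 37 C. Viability was measured as ATP content by CellTiter-Glo luminescence.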

Test [10] is described as follows: qHTS assay to identify small molecule agonists of the AP-1 signaling pathway - cell viability counter screen (AID 1159525; calls by dose curve; note: nearly all actives have a fitted effect of over 55% in size; note: potency is the fitted concentration of half-maximal effect). The method in brief: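 Same-well cytotoxicity counter screen of the Tox21 10K library in ME-180 cells. The readout is ATP-dependent luminescence after 5 h compound treatment. Data are normalised to DMSO and tetra n-octyl ammonium bromide controls.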

Test [11] can be described thus: qHTS assay to identify small molecule agonists of the AP-1 signaling pathway (AID 1159526; calls by dose curve).
Test [12] in a line: qHTS assay to identify small molecule agonists of the RXR signaling pathway - cell viability counter screen (AID 1159529). Note: nearly all actives have a fitted effect of over 50% in size. Note: potency is the fitted concentration of half-maximal effect. Put shortly: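 HEK 293T RXRa-bla cells, 2% CS-FBS; 5 h settle; cpd 16 h 37 C, 5% CO2; CellTiter-Glo 30 min RT, luminescence. Tetraoctyl ammonium bromide as positive control.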
Test [13] addresses Peroxisome proliferator-activated receptor delta (Homo sapiens) (UniProt Q03181). Description: qHTS assay to identify small molecule antagonists of the peroxisome proliferator-activated receptor delta (PPARd) signaling pathway (AID 743215; active = well fitted inhibition curve with a large enough effect in the signal ratio in the repeat runs, not every such curve was filed as active; the % refers to the signal ratio;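 note: cells stimulated with agonist L165041 at 300 nM final during compound exposure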; note: potency is the fitted concentration of half-maximal effect). The method in brief: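 Agonist L165041 (300 nM final) added with compound to PPARd-bla HEK293H UAS-bla reporter cells; 17 h incubation at 37 C. Read-out: LiveBLAzer FRET substrate, 2 h at room temperature, fluorescence intensity.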

Test [14] can be described thus: qHTS assay to identify small molecule agonists of the farnesoid-X-receptor (FXR) signaling pathway - cell viability counter screen (AID 743218). Note: nearly all actives have a fitted effect of over 45% in size. Note: potency is the fitted concentration of half-maximal effect. The method in brief:
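Viability counter screen in the same wells: CellTiter-Glo luminescence, 30 min room-temperature incubation, measured after the beta-lactamase read. Cells were GeneBLAzer FXR-UAS-bla HEK 293T, compound-treated 16 h at 37C.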

In test [15] the target is Bile acid receptor (Homo sapiens) (UniProt Q96RI1). In words: qHTS assay to identify small molecule agonists of the farnesoid-X-receptor (FXR) signaling pathway (AID 743220; active = well fitted activation curve with a large enough effect in the signal ratio in the repeat runs, not every such curve was filed as active; the % refers to the signal ratio). The method in brief:
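FXR-UAS-bla HEK 293T cells carrying a UAS-driven beta-lactamase reporter were plated for 5 h at 37C/5% CO2, then exposed to DMSO-dissolved Tox21 10K compounds for 16 h at 37C. A LiveBLAzer B/G FRET substrate was loaded for 2 h at room temperature before fluorescence reading.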

The target of test [16] is Peroxisome proliferator-activated receptor delta (Homo sapiens) (UniProt Q03181). In words: qHTS assay to identify small molecule agonists of the peroxisome proliferator-activated receptor delta (PPARd) signaling pathway (AID 743212; calls by dose curve). Put shortly:
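Tox21 library screened in GeneBLAzer PPARd UAS-bla HEK293H cells. After compound treatment at 37 C, a FRET-based beta-lactamase substrate was applied for 2 h and fluorescence recorded.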

Test [17] deals with Nuclear receptor ROR-gamma (Homo sapiens) (UniProt P51449). In words: qHTS assay to identify small molecule antagonists of the retinoid-related orphan receptor gamma (ROR-gamma) signaling pathway (AID 1159521). The method in brief: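 CHO Tet-on RORγ, RORE-luc reporter. Cpd 2 h pre-incubation, then dox hyclate 1 uM final, 16 h, 37 C/5% CO2. ONE-Glo luminescence; decrease = antagonist.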

Test [18] concerns the target Bile acid receptor (Homo sapiens) (UniProt Q96RI1). In words: qHTS assay to identify small molecule antagonists of the farnesoid-X-receptor (FXR) signaling pathway (AID 743217; active = well fitted inhibition curve with a large enough effect in the signal ratio in the repeat runs, not every such curve was filed as active; the % refers to the signal ratio). Put shortly:
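Antagonist mode: chenodeoxycholic acid at 50 uM final stimulates a UAS-driven beta-lactamase reporter in HEK 293T FXR-bla cells during 16 h, 37C compound exposure. Read-out is FRET substrate fluorescence after 2 h at room temperature.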

Test [19] can be described thus: qHTS assay to identify small molecule agonists of the endoplasmic reticulum stress response signaling pathway - cell viability counter screen (AID 1159517; calls by dose curve; note: nearly all actives have a fitted effect of over 50% in size; note: potency is the fitted concentration of half-maximal effect). Put shortly:
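In parallel with the ESRE reporter read, cytotoxicity was scored by CellTiter-Glo luminescence (30 min, room temperature) on HeLa ESRE-bla cells dosed for 5 hr.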

Test [20] concerns the target Retinoic acid receptor RXR-alpha (Homo sapiens) (UniProt P19793). Description: qHTS assay to identify small molecule agonists of the RXR signaling pathway (AID 1159527; calls by dose curve; note: nearly all actives have a fitted effect of over 35% in size). Put shortly: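 Read-out: beta-lactamase FRET ratio (405 nm excitation, 460 and 530 nm emission) after 2 hr substrate loading at room temperature. Cells were RXR-alpha-UAS-bla HEK 293T treated with compounds for 16 hr in 2% charcoal-stripped FBS medium.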

SMILES strings stand for the structures. Several values for one entry are separate records, joined by “and”; a condition that tells them apart may be missing. Equal values may be shown once. Records with an inconclusive call do not appear. Activity calls are given as the source filed them. Unless noted, calls come from the whole dose curve; as a rule, active = well fitted curve in the direction sought with a large enough effect in the repeat runs; inconclusive = weak or mixed curves; inactive = no such curve, though single readings can be large; an effect the other way counts as inactive or inconclusive.

Vitamin D3 receptor (Homo sapiens), sequence (P11473 whole entry, looked up): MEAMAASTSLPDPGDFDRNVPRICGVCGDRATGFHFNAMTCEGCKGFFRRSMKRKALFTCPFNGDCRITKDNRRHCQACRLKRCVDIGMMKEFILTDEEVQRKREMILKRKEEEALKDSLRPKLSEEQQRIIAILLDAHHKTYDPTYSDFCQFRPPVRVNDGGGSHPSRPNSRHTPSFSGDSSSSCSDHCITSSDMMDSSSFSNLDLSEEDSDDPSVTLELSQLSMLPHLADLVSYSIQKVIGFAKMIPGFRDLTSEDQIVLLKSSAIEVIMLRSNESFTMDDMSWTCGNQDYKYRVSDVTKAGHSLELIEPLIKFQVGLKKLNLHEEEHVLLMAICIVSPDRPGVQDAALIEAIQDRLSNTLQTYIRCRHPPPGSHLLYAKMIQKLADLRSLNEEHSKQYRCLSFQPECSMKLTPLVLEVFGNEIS
Bile acid receptor (Homo sapiens), sequence (Q96RI1 whole entry, looked up): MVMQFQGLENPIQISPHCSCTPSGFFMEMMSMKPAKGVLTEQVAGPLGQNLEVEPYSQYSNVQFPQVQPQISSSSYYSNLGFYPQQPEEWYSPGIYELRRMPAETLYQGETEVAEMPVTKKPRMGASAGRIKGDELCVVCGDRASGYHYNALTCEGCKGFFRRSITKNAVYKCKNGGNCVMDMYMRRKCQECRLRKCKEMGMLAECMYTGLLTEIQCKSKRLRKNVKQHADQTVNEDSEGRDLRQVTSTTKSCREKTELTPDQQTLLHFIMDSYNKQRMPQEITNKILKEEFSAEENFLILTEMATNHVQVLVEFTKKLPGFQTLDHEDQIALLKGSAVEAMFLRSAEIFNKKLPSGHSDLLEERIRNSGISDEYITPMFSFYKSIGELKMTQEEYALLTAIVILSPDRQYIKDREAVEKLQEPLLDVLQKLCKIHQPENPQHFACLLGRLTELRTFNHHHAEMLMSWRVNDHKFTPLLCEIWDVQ
Peroxisome proliferator-activated receptor delta (Homo sapiens), sequence (Q03181 whole entry, looked up): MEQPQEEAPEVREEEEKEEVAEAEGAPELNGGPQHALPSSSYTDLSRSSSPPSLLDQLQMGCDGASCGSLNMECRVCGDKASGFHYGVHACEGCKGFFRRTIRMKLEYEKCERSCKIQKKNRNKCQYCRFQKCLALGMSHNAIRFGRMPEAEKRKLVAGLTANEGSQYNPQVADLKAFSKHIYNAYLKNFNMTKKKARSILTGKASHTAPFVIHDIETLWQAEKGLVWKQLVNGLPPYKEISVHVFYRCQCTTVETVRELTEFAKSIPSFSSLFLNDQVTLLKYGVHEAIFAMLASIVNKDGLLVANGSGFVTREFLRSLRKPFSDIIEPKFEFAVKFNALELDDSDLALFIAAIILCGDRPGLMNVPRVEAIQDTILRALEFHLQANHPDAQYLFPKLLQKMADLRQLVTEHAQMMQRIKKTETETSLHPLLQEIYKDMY
Retinoic acid receptor RXR-alpha (Homo sapiens), sequence (P19793 whole entry, looked up): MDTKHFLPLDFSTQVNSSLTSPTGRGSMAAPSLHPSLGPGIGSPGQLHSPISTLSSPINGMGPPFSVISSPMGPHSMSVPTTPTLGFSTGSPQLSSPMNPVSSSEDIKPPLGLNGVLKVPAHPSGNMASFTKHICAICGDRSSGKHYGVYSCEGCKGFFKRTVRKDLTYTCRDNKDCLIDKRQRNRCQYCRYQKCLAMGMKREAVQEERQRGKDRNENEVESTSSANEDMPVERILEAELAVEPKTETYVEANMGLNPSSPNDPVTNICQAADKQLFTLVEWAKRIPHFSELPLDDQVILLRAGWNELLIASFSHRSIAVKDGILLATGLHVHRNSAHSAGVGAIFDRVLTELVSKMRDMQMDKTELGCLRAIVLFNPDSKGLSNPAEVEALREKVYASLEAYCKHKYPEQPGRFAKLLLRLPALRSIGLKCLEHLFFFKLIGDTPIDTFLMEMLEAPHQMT

`Oc1ccc(-c2ccc(O)cc2)cc1`: the Potency result in test [1], in [2], in test [3], in test [4], in [5] and in test [6] was “inactive” throughout. For the same compound, the Potency entry in test [7], in test [8], in test [9], in test [10], in [11] and in test [12] was “inactive” each time.
In the case of `O[C@@H](c1cc(C(F)(F)F)nc2c(C(F)(F)F)cccc12)[C@H]1CCCCN1`, the Potency in test [1] is 10.6 µM (active); in [2], 8.41 µM (active); in test [13], 13.3 µM (active); in [14], 13.3 µM (active); in test [3], 26.6 µM (active); in [7], 19 µM (active). For the same compound, the Potency in test [12] is 15.1 µM (active). Also, the Potency result in [15], in test [8] and in [10] was “inactive” each time.
As for `CCCCCCOc1ccc(O)cc1`, the Potency result in [1], in test [13], in test [14], in test [3], in [4] and in test [7] was “inactive” each time. Besides, the Potency result in test [8], in [9] and in [17] was “inactive” throughout. Besides, in test [16], the compound was classed as inactive.
As to `CCOC(=O)COc1ccc(C)cc1`, the Potency entry in [2], in [18], in test [14], in [15], in test [3] and in test [5] was “inactive” in each case. For the same compound, the Potency result in test [6], in test [7], in [8], in [9], in test [17] and in test [10] was “inactive” throughout. Further, the Potency result in test [11] and in test [12] was “inactive” throughout.
In the case of `Cc1cccc(Br)c1`, the outcome in test [16] was inactive. The Potency entry in [2], in test [13], in [14], in [3], in test [7] and in test [8] was “inactive” throughout. The Potency entry in test [9] is “inactive”. Moreover, in test [12], the Potency was 55.3 µM (active).
With `CCc1ccc(O)c(C(C)(C)C)c1`, the call in test [16] was inactive. For the same compound, the Potency result in test [14], in test [3], in [4], in [8] and in test [17] was “inactive” in each case. For the same compound, the Potency in test [7] is 38.9 µM (active).
In the case of `c1ccc(Nc2cccc3ccccc23)cc1`, the Potency result in [2], in test [13], in test [14], in [3], in [4] and in test [5] was “inactive” in each case. Also, the Potency entry in [8] and in [17] was “inactive” in each case. In addition, the Potency was 31.3 µM (active) and 49 µM (active) in [10]; 24.9 µM (active) in [12].
As for `COC(=O)[C@]1(C)CCC[C@@]2(C)[C@H]1CC=C1C=C(C(C)C)CC[C@@H]12`, the Potency result in [2], in test [18], in test [4], in test [5], in [7] and in test [9] was “inactive” in each case. The Potency result in test [17], in [10], in test [11], in test [20] and in [12] was “inactive” in each case. In [19], the Potency was 49 µM (active).
In the case of `O=C(Nc1ccc(Cl)c(Cl)c1)c1cc(Cl)cc(Cl)c1O`, the Potency was 11 µM (active) in [2]; 3.89 µM (active) in test [14]; 13.8 µM (active) in [3]; 1.95 µM (active) in [6]; 2.75 µM (active) in test [7]; 19.5 µM (active) in [8]. Besides, the figures for the Potency in [9] and in test [12] were 9.69 µM (active) and 19.5 µM (active), respectively.
Take `CCC1(c2cnc[nH]2)Cc2ccccc2C1`: in [16], the call was inactive. Also, the Potency result in test [2], in test [14], in [3], in test [5], in test [6] and in test [7] was “inactive” in each case. Besides, the Potency result in test [19], in test [9], in [17], in test [10], in test [20] and in [12] was “inactive” in each case.
